According to PubChem BioAssay (NCATS):
Inconclusive results are not listed. Unmarked numbers belong to inactive results. Calls of active or inactive are those of the source. The call rests on the fitted dose curve; in most records, active means well fitted inhibition curve with a large enough effect; inconclusive means small, poorly fitted or top-dose-only effect; inactive means flat fitted curve, though single readings scatter.

Tests used:
Assay in all cases: Cytotoxic Profiling of Annotated Libraries Using Quantitative High-Throughput Screening (AID 1296008); further: nearly all actives have a fitted effect of over 60% in size
Conditions in all cases: Five cell lines viability, CellTiter-Glo ATP luminescence, 48-72 h; max response: active compounds read low
HEK293 = tested on: HEK293
Method in brief: (§1)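 Compounds were pin-transferred onto cells and incubated 48 or 72 hr at 37 degree Celsius, 95% humidity. CellTiter-Glo was added, plates sat 10 min at room temperature, then ATP-coupled luminescence was imaged as the viability read-out.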

HaCat = tested on: HaCat
Method in brief: as §1

KB-3-1 = tested on: KB-3-1
Method in brief: as §1

NIH3T3 = tested on: NIH3T3
Method in brief: as §1
On the % scale 0 is the no-effect control and ±100 the full control effect; potency means the concentration at half of the fitted maximal effect.

C=CC(C)(C)c1[nH]c2ccccc2c1C[C@@H]1NC(=O)[C@H](Cc2c[nH]c3ccccc23)NC1=O
max response (HEK293): -1.95%
max response (HaCat): -3.54%
max response (KB-3-1): 3.66%
max response (NIH3T3): 0.0013%

C[C@@H]([C@@H](O)c1ccc(O)cc1)N1CCC(O)(c2ccccc2)CC1
max response (HEK293): -2%
max response (HaCat): -0.788%
max response (KB-3-1): -1.25%
max response (NIH3T3): 1.49%

COc1cc2c(cc1O)CC[C@H]1[C@@H]2CC[C@]2(C)[C@H](O)CC[C@@H]12
Potency (HEK293): 1030 nM (active)
Potency (HaCat): 580 nM (active)
Potency (KB-3-1): 1640 nM (active)
Potency (NIH3T3): 820 nM (active)

CCc1cc(CN2CC(C(=O)O)C2)sc1-c1noc(-c2ccc(Oc3ccccc3)cc2)n1
max response (HEK293): -73%
max response (HaCat): -26.8%
max response (KB-3-1): -20.8%
max response (NIH3T3): -43%

O=C(/C=C/c1ccc(O)cc1)OC1[C@H](O)CC(O)(C(=O)O)C[C@H]1O (some centres not stated)
max response (HEK293): -1.83%
max response (HaCat): 1.01%
max response (KB-3-1): 2.34%
max response (NIH3T3): -9.08%

COC(=O)c1ccnc(-c2cc(C(=O)NCCc3ccccc3)ccn2)c1
max response (HEK293): -3.61%
max response (HaCat): 1.24%
max response (KB-3-1): 1.93%
max response (NIH3T3): 1.58%

C/C(=C\CC[C@@H](C)[C@H]1CC(O)[C@@]2(C)C3CC[C@H]4C(C)(C)[C@@H](OC5OCC(O)C(O)C5OC5OC(CO)C(O)C(O)C5O)CC[C@@]45C[C@@]35CC(O)[C@]12C)C(=O)O (some centres not stated)
max response (HEK293): 0.167%
max response (HaCat): -0.726%
max response (KB-3-1): 6%
max response (NIH3T3): -27.1%

CCCCNc1ncc2c(-c3ccc(F)cc3)nn(CC3CCC(N)CC3)c2n1 (configuration not stated)
max response (HEK293): -110%
Potency (HaCat): 10000 nM (active)
Potency (KB-3-1): 2820 nM (active)
Potency (NIH3T3): 6320 nM (active)

CC1CCC23COC(=O)C2=CC(O)CC3C1(C)CCC1=CC(O)OC1=O (configuration not stated)
max response (HEK293): 1.91%
max response (HaCat): -7.3%
outcome (KB-3-1): inactive
max response (NIH3T3): 0.229%

COc1cc2ncnc(Nc3ccc(F)c(Cl)c3)c2cc1NC(=O)/C=C/CN1CCCCC1
Potency (HEK293): 7310 nM (active)
Potency (HaCat): 41.1 nM (active)
Potency (KB-3-1): 13000 nM (active)
Potency (NIH3T3): 16400 nM (active)

O=C(CSc1nc2c(c(=O)n1-c1ccccc1)SCC2)Nc1ccc(-c2ccccc2)cn1
Potency (HEK293): 41.1 nM (active)
max response (HaCat): -7.15%
Potency (KB-3-1): 46.1 nM (active)
Potency (NIH3T3): 58 nM (active)

CCC(=O)O[C@H]1C(C)(C)[C@H]([C@@H](O)C(=O)OC)[C@]2(C)C(=O)[C@@]1(O)[C@H]1O[C@]13C1CC(=O)O[C@@H](c4ccoc4)[C@]1(C)CCC32 (some centres not stated)
max response (HEK293): -1.59%
max response (HaCat): -11.6%
max response (KB-3-1): -4.09%
max response (NIH3T3): -25.4%

COc1c2cc(c(O)c1OC)-c1cc(ccc1O)CCC(O)CCCC2 (configuration not stated)
max response (HEK293): 1.1%
outcome (HaCat): inactive
outcome (KB-3-1): inactive
max response (NIH3T3): -1.69%

CC1(C)CCCC2(C)C1CC=C1C(=O)OC(O)C12O (configuration not stated)
max response (HEK293): -21.2%
max response (HaCat): 3.25%
max response (KB-3-1): 3.77%
max response (NIH3T3): 0.868%

C/C(=C\CCC1(C)C2CCC(C2)C1(C)O)C(=O)O (configuration not stated)
max response (HEK293): -6.56%
max response (HaCat): 0.481%
outcome (KB-3-1): inactive
max response (NIH3T3): 3.29%

NC[C@@](O)(c1ccc(Cl)cc1)c1ccc(-c2cn[nH]c2)cc1
Potency (HEK293): 5800 nM (active)
Potency (HaCat): 8200 nM (active)
Potency (KB-3-1): 11600 nM (active)
Potency (NIH3T3): 5170 nM (active)

COC(=O)C1=CO[C@@H](O[C@@H]2O[C@H](CO)[C@@H](O)[C@H](O)[C@H]2O)[C@@H]2[C@@](C)(O)[C@@H](OC(=O)/C=C/c3ccc(O)cc3)C[C@]12O
max response (HEK293): 3.54%
max response (HaCat): 1.25%
max response (KB-3-1): 0.0331%
max response (NIH3T3): 2.33%

Cc1cc(C)c2c(N)c(C(=O)NCc3ccc(Cl)cc3)sc2n1
max response (HEK293): -96.1%
max response (HaCat): -6.45%
max response (KB-3-1): -4.61%
max response (NIH3T3): -1.38%

Cc1nc(C)c(-c2ccc(C3CCC(CC(=O)O)CC3)cc2)nc1C(N)=O (configuration not stated)
max response (HEK293): -0.422%
max response (HaCat): -2.77%
max response (KB-3-1): -11.8%
max response (NIH3T3): 2.81%

CC1=CC(=O)CC(C)(C)C1CCC(C)O[C@@H]1O[C@H](CO[C@@H]2OC[C@@H](O)[C@H](O)[C@H]2O)[C@@H](O)[C@H](O)[C@H]1O (some centres not stated)
max response (HEK293): -8.79%
max response (HaCat): 4.17%
max response (KB-3-1): 1.12%
max response (NIH3T3): 3.34%

CC(C)=CCCC1(C)C=Cc2c(c(C)cc3c2[nH]c2ccccc23)O1 (configuration not stated)
max response (HEK293): -24.1%
max response (HaCat): 3.9%
max response (KB-3-1): 6.53%
max response (NIH3T3): -4.99%

COCCN1CCN(Cc2ccc(-c3n[nH]c4c3C(=O)c3c(NC(=O)NN5CCOCC5)cccc3-4)cc2)CC1
Potency (HEK293): 206 nM (active)
Potency (HaCat): 231 nM (active)
Potency (KB-3-1): 146 nM (active)
Potency (NIH3T3): 517 nM (active)

CC1=CC(=O)CC(C)(C)[C@@]1(O)CC[C@@H](C)O[C@@H]1O[C@H](CO)[C@@H](O)[C@H](O)[C@H]1O
max response (HEK293): -2.25%
max response (HaCat): -28.9%
max response (KB-3-1): 1.23%
max response (NIH3T3): 0.984%

CC1OC(OC2C(CO)OC(OCC3OC(OC(=O)C45CCC(C)(C)CC4C4=CCC6C7(C)CCC(OC8OC(CO)C(O)C(OC9OC(CO)C(O)C(O)C9O)C8O)C(C)(C)C7CCC6(C)C4(C)CC5)C(O)C(O)C3O)C(O)C2O)C(O)C(O)C1OC1OC(CO)C(O)C(O)C1O (configuration not stated)
max response (HEK293): -0.594%
max response (HaCat): -8.62%
max response (KB-3-1): -0.0406%
max response (NIH3T3): -0.84%

C/C=C1\[C@H](O[C@@H]2O[C@H](CO)[C@@H](O)[C@H](O)[C@H]2O)OC=C(C(=O)OC)[C@H]1CC(=O)OC[C@H]1O[C@@H](OCCc2ccc(O)cc2)[C@H](O)[C@@H](O)[C@@H]1O
max response (HEK293): 0.429%
max response (HaCat): -4.08%
max response (KB-3-1): 1.44%
max response (NIH3T3): -11.8%

CC1=CC(=O)CC(C)(CO)C1(O)/C=C/C(C)O[C@@H]1O[C@H](CO)[C@@H](O)[C@H](O)[C@H]1O (some centres not stated)
max response (HEK293): -1.52%
max response (HaCat): 2.49%
max response (KB-3-1): -2.84%
max response (NIH3T3): -3.42%

COc1ccc(CNC(=O)c2sc3nc(C)cc(C)c3c2N)cc1
max response (HEK293): -0.378%
max response (HaCat): -25%
max response (KB-3-1): -4.88%
max response (NIH3T3): -5.95%

CS(=O)(=O)N(CC(=O)NCC1CC1)c1cc(C(F)(F)F)ccc1Cl
max response (HEK293): 0.809%
max response (HaCat): -2.56%
max response (KB-3-1): 5.98%
max response (NIH3T3): -6.39%

COCC1OC(OC(C)(C)C2CCC3(C)C=C(C4CCC5C4(C)CC(O)C4OC(C(C)(C)OC6OC(CO)C(O)C(O)C6NC(C)=O)CCC45C)CCC3O2)C(NC(C)=O)C(O)C1O (configuration not stated)
max response (HEK293): -5.83%
max response (HaCat): -6.25%
max response (KB-3-1): 1.62%
max response (NIH3T3): 1.73%

CN1CCc2nc(C(=O)N[C@@H]3C[C@@H](C(=O)N(C)C)CC[C@@H]3NC(=O)C(=O)Nc3ccc(Cl)cn3)sc2C1
max response (HEK293): -78.6%
max response (HaCat): -24.6%
max response (KB-3-1): -42%
max response (NIH3T3): -49.4%

CC(O)CO[C@@H]1O[C@H](CO)[C@@H](O)[C@H](O)[C@H]1O (some centres not stated)
max response (HEK293): -61.7%
max response (HaCat): -15.1%
outcome (KB-3-1): inactive
max response (NIH3T3): 0.151%

CC(C)CNCc1ccc(-c2ccccc2S(=O)(=O)N2CCCC2)cc1
max response (HEK293): -19.2%
max response (HaCat): -12.3%
max response (KB-3-1): -1.28%
max response (NIH3T3): -1.63%

O=C(O)c1cn(C2CC2)c2cc(N3C[C@@H]4C[C@H]3CN4)c(F)cc2c1=O
max response (HEK293): -1.22%
max response (HaCat): -12.6%
outcome (KB-3-1): inactive
max response (NIH3T3): -4.63%

O=[N+]([O-])c1cccc2[nH]c(CNc3nc(N4CCOCC4)nc4c3ncn4-c3ccsc3)nc12
Potency (HEK293): 58 nM (active)
Potency (HaCat): 461 nM (active)
Potency (KB-3-1): 164 nM (active)
Potency (NIH3T3): 259 nM (active)

C[C@@H]1C(=O)O[C@H](C)[C@H]1CC(=O)[C@](C)(O)[C@H]1CC[C@@]2(O)C3=CC(=O)[C@@H]4C[C@@H](O)[C@@H](O)C[C@]4(C)C3CC[C@]12C (some centres not stated)
max response (HEK293): -19.4%
max response (HaCat): -15.8%
max response (KB-3-1): -2.99%
max response (NIH3T3): 1.5%

CC(=O)c1c(O)cc(O[C@@H]2O[C@H](CO)[C@@H](O)[C@H](O)[C@H]2O)cc1O
max response (HEK293): 1.76%
max response (HaCat): -1.69%
outcome (KB-3-1): inactive
max response (NIH3T3): 1.77%

O=C(NCc1cccc(O)c1)c1cc2cc(F)ccc2[nH]1
max response (HEK293): -13.7%
max response (HaCat): -7.37%
max response (KB-3-1): -5.86%
max response (NIH3T3): -0.959%

C[C@H]1[C@H](O)O[C@@H]2O[C@@]3(C)CC[C@H]4[C@H](C)CC[C@@H]1[C@@]24OO3
Potency (HEK293): 1840 nM (active)
Potency (HaCat): 6510 nM (active)
Potency (KB-3-1): 16400 nM (active)
Potency (NIH3T3): 13000 nM (active)

Cc1cccc(S(=O)(=O)N2CCC[C@@H]2CCN2CCC(C)CC2)c1
max response (HEK293): -20.7%
max response (HaCat): -28.1%
max response (KB-3-1): -9.32%
max response (NIH3T3): -11.7%

C[C@]1(CO)CCC[C@]2(C)C3=C(CCC12)COC3 (some centres not stated)
max response (HEK293): -9.57%
max response (HaCat): -11.9%
max response (KB-3-1): 5.06%
max response (NIH3T3): 4.03%

CCOc1cc(CC(=O)NC(CC(C)C)c2ccccc2N2CCCCC2)ccc1C(=O)O (configuration not stated)
max response (HEK293): -4.19%
max response (HaCat): 3.59%
max response (KB-3-1): -3.75%
outcome (NIH3T3): inactive

COCCOc1ccc(N2CCN(CCn3ncc4c3nc(N)n3nc(-c5ccco5)nc43)CC2)cc1
max response (HEK293): -9.01%
max response (HaCat): 2.38%
max response (KB-3-1): -29.2%
max response (NIH3T3): 0.99%

OC[C@H]1O[C@@H](OCCc2ccc(O)cc2)[C@H](O[C@@H]2OC[C@](O)(CO)[C@H]2O)[C@@H](O)[C@@H]1O
max response (HEK293): 0.652%
max response (HaCat): 1.3%
max response (KB-3-1): 8.69%
max response (NIH3T3): -3.47%
